{
  "source": "PubChem BioAssay AID2685",
  "about": "(National Center for Advancing Translational Sciences (NCATS), 2010)",
  "note": "About 2,100 (0.66%) of roughly 320,000 compounds were called active. Not shown: some 53% with an inconclusive outcome. Calls come from the whole dose curve; as a rule, active = well fitted inhibition curve with a large enough effect in the signal ratio, with a control signal flat (not every such curve was filed as active); inconclusive = small, poorly fitted or top-dose-only effect, or effect the other way, or a change in a side signal; inactive = flat fitted curve, though single readings scatter; the % refers to the signal ratio. The full list was thinned out, with actives kept by preference. Potency is the fitted concentration of half-maximal effect.",
  "data": [
    {"experiment": "qHTS Assay for Lipid Storage Modulators in Drosophila S3 Cells;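 for cell number change: cells counted by Cell Tracker Red CMTPX staining in the red channel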; for lipid storage change, negative = inhibition: % is set by controls: 0 for no effect and ±100 for the full control effect", "settings": "BODIPY lipid droplet fluorescence, 18-24 h, cells fed with added oleic acid; cell number change: measured here: cell count max response; series mostly up to 46.1 µM; lipid storage change, negative = inhibition: at the top concentration", "how_it_was_run": "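Drosophila S3 cells loaded with oleic acid (400 uM, as added) and compounds at several concentrations; lipid droplets imaged by 488-nm laser-scanning cytometry, 500–530 nm intensity and object ratio to cell channel. Percent activity normalized to 20 uM Triacsin C.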", "units": {"cell number change": "%"}, "values": [
      {"smiles": "Cc1cccc2nc(CSc3nc4ccccc4[nH]3)cn12", "lipid storage change, negative = inhibition": "-6.23% (inactive)"},
      {"smiles": "CC(C)C(=O)N1CCN(c2ccccc2NC(=O)c2ccc([N+](=O)[O-])o2)CC1", "outcome": "inactive", "cell number change": -10.5},
      {"smiles": "COCCN(C(=O)CSc1nc2ccc(C)cc2[nH]1)c1c(N)n(Cc2ccccc2)c(=O)[nH]c1=O", "lipid storage change, negative = inhibition": "-7.36% (inactive)", "cell number change": -11.3},
      {"smiles": "COc1ccccc1/C=C/C(=O)Nc1cccnc1", "Potency": "5.8 µM (active)", "cell number change": -14.6},
      {"smiles": "COCCn1c(SCC(=O)Nc2ccc3c(c2)OCCO3)nnc1C(C)C", "lipid storage change, negative = inhibition": "14% (inactive)", "cell number change": 15.8},
      {"smiles": "OCCN1CCN(CCSc2ccccc2)CC1", "lipid storage change, negative = inhibition": "1.19% (inactive)", "cell number change": 0.698},
      {"smiles": "COCCOC(=O)c1c(NC(=O)CN(C)c2ccccc2)sc(C(N)=O)c1C", "outcome": "inactive"},
      {"smiles": "CCN1CCCC1CNS(=O)(=O)c1c(C)cc(C)cc1C", "note": "(configuration not stated)", "lipid storage change, negative = inhibition": "17% (inactive)", "cell number change": -11.3},
      {"smiles": "O=C1Nc2cc(C(=O)N3CCc4ccccc4C3)ccc2S/C1=C\\c1ccccc1", "Potency": "0.651 µM (active)", "cell number change": 17.1},
      {"smiles": "CN(Cc1cccc(F)c1)C(=O)c1cc(S(=O)(=O)N2CCOCC2)ccc1N1CCCC1", "lipid storage change, negative = inhibition": "2.59% (inactive)", "cell number change": -6.74},
      {"smiles": "COc1ccc(OC)c(NC(=O)CCCc2ccccc2)c1", "outcome": "inactive", "cell number change": 8.01},
      {"smiles": "COCCCNC(=O)c1ccccc1-c1cc(C)no1", "lipid storage change, negative = inhibition": "14.1% (inactive)", "cell number change": -2.62},
      {"smiles": "Cc1ccc(CSCCNS(=O)(=O)c2ccc([N+](=O)[O-])cc2)cc1", "lipid storage change, negative = inhibition": "15.8% (inactive)"},
      {"smiles": "COCCNC(=O)CN(C(=O)Cn1nnc2ccccc21)c1ccc(C)c(F)c1", "lipid storage change, negative = inhibition": "9.15% (inactive)", "cell number change": -2.04},
      {"smiles": "S=c1[nH]nc(-c2cccnc2)n1/N=C/c1ccco1", "lipid storage change, negative = inhibition": "-15.6% (inactive)", "cell number change": 1.79},
      {"smiles": "CCCCn1c(=N)n(CC(=O)O)c2ccccc21", "lipid storage change, negative = inhibition": "-7.08% (inactive)", "cell number change": -0.932},
      {"smiles": "Cc1nn(C(C)C(=O)NC2C(=O)N3C(C(=O)O)=C(CSc4nnnn4C)CSC23)cc1Cl", "note": "(configuration not stated)", "lipid storage change, negative = inhibition": "6.33% (inactive)", "cell number change": -1.98},
      {"smiles": "COc1ccccc1-n1c(SCC(=O)N2CCOCC2)nc(O)c(Cc2ccccc2)c1=O", "Potency": "13 µM (active)", "cell number change": -8.86},
      {"smiles": "O=C(Cn1cnc2c(cnn2-c2ccccc2)c1=O)N1CCOCC1", "outcome": "inactive"},
      {"smiles": "CCC(=O)NC(C)c1cc(Cl)c2ccccc2c1O", "note": "(configuration not stated)", "lipid storage change, negative = inhibition": "12.7% (inactive)", "cell number change": -12.2},
      {"smiles": "CC(=O)c1ccc(NC(=S)NC(=O)/C=C/c2ccco2)cc1", "lipid storage change, negative = inhibition": "9.91% (inactive)", "cell number change": -2.35},
      {"smiles": "O=[N+]([O-])c1ccc(CN2CCCCCC2)s1", "lipid storage change, negative = inhibition": "-6.35% (inactive)", "cell number change": -8.81},
      {"smiles": "CN1CCN(CCCNC(=S)Nc2ccc(F)c(Cl)c2)CC1", "lipid storage change, negative = inhibition": "26.4% (inactive)"},
      {"smiles": "Cc1ccc(-n2ncc3c(=O)n(-c4ccc(C)c(C)c4)c(C)nc32)cc1", "lipid storage change, negative = inhibition": "20.1% (inactive)", "cell number change": -21},
      {"smiles": "O=C(Cc1cccc(C(F)(F)F)c1)NCc1cccnc1", "lipid storage change, negative = inhibition": "-11.2% (inactive)", "cell number change": 16.2},
      {"smiles": "Cc1cc(C)cc(C(=O)N2CC(C)OC(C)C2)c1", "note": "(configuration not stated)", "lipid storage change, negative = inhibition": "-3.57% (inactive)", "cell number change": 20.2},
      {"smiles": "COC(=O)C1=NN(C(C)(C)CC(C)=O)C2C(=O)N(C3CCCCC3)C(=O)C12", "note": "(configuration not stated)", "outcome": "inactive", "cell number change": -0.806},
      {"smiles": "O=C(CSC1=NS(=O)(=O)c2cc(F)ccc2N1)Nc1ccccc1F", "outcome": "inactive [at 0.0737 µM]"},
      {"smiles": "COc1cccc(NC(=O)CN2C(=O)NC(C)(CCC(C)C)C2=O)c1", "note": "(configuration not stated)", "outcome": "inactive", "cell number change": 17.1},
      {"smiles": "CCOC(=O)C1CCN(C(=O)c2ccc(Oc3cc(Cl)cc(Cl)c3)o2)CC1", "lipid storage change, negative = inhibition": "4.49% (inactive)", "cell number change": 4.65},
      {"smiles": "C/C(CC(=O)Nc1ccc(Cl)cc1Cl)=N\\NC(=O)c1ccncc1", "lipid storage change, negative = inhibition": "15.2% (inactive)", "cell number change": 23},
      {"smiles": "CCOC(=O)N1CCN(C(=O)/C=C/c2c(C)nn(-c3ccc(F)cc3)c2Cl)CC1", "lipid storage change, negative = inhibition": "-7.33% (inactive)", "cell number change": -7.81},
      {"smiles": "O=C(O)c1cccc(Nc2c([N+](=O)[O-])c(=O)oc3ccccc23)c1", "lipid storage change, negative = inhibition": "8.97% (inactive)", "cell number change": 3.37},
      {"smiles": "Cc1cc(OCCCn2cnc3ccccc3c2=O)ccc1[N+](=O)[O-]", "lipid storage change, negative = inhibition": "20.5% (inactive)", "cell number change": 0.141},
      {"smiles": "Cc1ccc[n+](CC(=O)c2ccc(Cl)cc2)c1", "lipid storage change, negative = inhibition": "-24.8% (inactive)", "cell number change": 2.36},
      {"smiles": "Cc1cc(C)c(-c2csc(NC(=O)/C=C/c3cccs3)n2)c(C)c1", "Potency": "16.4 µM (active)", "cell number change": -27.5},
      {"smiles": "O=C(OCc1nc(-c2ccccc2Cl)no1)c1ccco1", "lipid storage change, negative = inhibition": "27% (inactive)", "cell number change": 1},
      {"smiles": "CC1=NN(C(N)=S)C(=O)C1N=Nc1ccccc1O", "note": "(configuration not stated)", "outcome": "inactive", "cell number change": -20.1},
      {"smiles": "CCN1CCc2c(sc(NC(=S)NC(=O)c3ccc(Cl)cc3)c2C(N)=O)C1", "lipid storage change, negative = inhibition": "-5.13% (inactive)", "cell number change": 6.82},
      {"smiles": "CCOC(=O)N1CCN(C(=O)C(C)N(c2ccccc2)S(C)(=O)=O)CC1", "note": "(configuration not stated)", "lipid storage change, negative = inhibition": "14.9% (inactive)", "cell number change": 2.57},
      {"smiles": "O=C(Nc1cccc(C(F)(F)F)c1)Oc1ccc(Cl)c2cccnc12", "Potency": "8.2 µM (active)", "cell number change": -22.5},
      {"smiles": "COc1ccc(S(=O)(=O)N(C)c2ccc(C(=O)N3CCC(C(N)=O)CC3)cc2)cc1", "lipid storage change, negative = inhibition": "1.68% (inactive)", "cell number change": -14.8},
      {"smiles": "CCCn1c(NC(=O)c2ccco2)nc2ccccc21", "outcome": "inactive", "cell number change": -15.8},
      {"smiles": "CC1CCCCN1C(=O)CSc1nnc2c(n1)[nH]c1ccccc12", "note": "(configuration not stated)", "Potency": "0.58 µM (active)", "cell number change": 8.97},
      {"smiles": "COc1ccc2c(C)cc(N3CCCCCC3)nc2c1", "outcome": "inactive", "cell number change": 23.5},
      {"smiles": "CN(C)S(=O)(=O)Nc1cc(F)cc(F)c1", "lipid storage change, negative = inhibition": "-32.6% (inactive)", "cell number change": -8.31},
      {"smiles": "CCCN(CC1CC1)C(=O)COC(=O)c1oc2c(F)cccc2c1C", "Potency": "1.64 µM (active)", "cell number change": 1.1},
      {"smiles": "CC(C)=C1C2CCC1C(C(=O)NCCc1ccccc1)C2C(=O)O", "note": "(configuration not stated)", "lipid storage change, negative = inhibition": "5.32% (inactive)", "cell number change": 6.84},
      {"smiles": "CC12CCC(c3c(C(=O)N4CCOCC4)nn(-c4ccccc4)c31)C2(C)C", "note": "(configuration not stated)", "lipid storage change, negative = inhibition": "10.8% (inactive)", "cell number change": 15.9},
      {"smiles": "S=C(NCC1CCCO1)NC12CC3CC(CC(C3)C1)C2", "note": "(configuration not stated)", "lipid storage change, negative = inhibition": "1.37% (inactive)", "cell number change": 5.13},
      {"smiles": "c1ccc(CSc2nnc(-c3ccco3)o2)cc1", "lipid storage change, negative = inhibition": "21.4% (inactive)", "cell number change": 29.7},
      {"smiles": "CCn1nc(C)cc1C(=O)N1CCc2c([nH]c3ccccc23)C1c1cc(F)ccc1F", "note": "(configuration not stated)", "lipid storage change, negative = inhibition": "-9.5% (inactive)", "cell number change": 8.47},
      {"smiles": "CCOc1ccc2c(c1)C(C)=CC(C)(C)N2S(=O)(=O)c1ccc(NC(C)=O)cc1", "Potency": "7.31 µM (active)", "cell number change": -18.1},
      {"smiles": "COc1cccc(C2=NOC(C(=O)N3CCN(Cc4ccccc4)CC3)C2)c1OC", "note": "(configuration not stated)", "outcome": "inactive", "cell number change": -0.697},
      {"smiles": "CCS(=O)(=O)Nc1cccc(-c2ccc3nnc(C)n3n2)c1", "lipid storage change, negative = inhibition": "0.724% (inactive)", "cell number change": -5.54},
      {"smiles": "COc1ccc(S(=O)(=O)NC(C)C(=O)Nc2ccccc2F)cc1", "note": "(configuration not stated)", "lipid storage change, negative = inhibition": "11.5% (inactive)", "cell number change": 4.07},
      {"smiles": "Cn1cccc1C(=O)NC(=O)COC(=O)CC12CC3CC(CC(Br)(C3)C1)C2", "Potency": "7.31 µM (active)", "cell number change": 2.25},
      {"smiles": "O=[N+]([O-])c1cccnc1NCCNc1ncc(C(F)(F)F)cc1Cl", "lipid storage change, negative = inhibition": "-22.1% (inactive)", "cell number change": -29.3},
      {"smiles": "C/C(=C\\c1cc2ccccc2o1)C1Nc2cccc3cccc(c23)N1", "lipid storage change, negative = inhibition": "19.1% (inactive)", "cell number change": 7.96}
    ]}
  ]
}
